Screening results as filed in PubChem BioAssay.
Compounds with a hit are over-represented: about 19% of the library has one in this group of screens.
IL1B secr inh: inhibitors of inflammasome signaling (IL-1 beta secretion). THP-1 LPS/ATP IL-1B secretion, AlphaLISA, 16 h; active compounds read low. activity change, % at 57.5 µM. actives 4.7% (n = 360,000). AID 743279; in the data active = activity change below about -50%; inconclusive = mostly about -30% to -49%
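Secreted IL-1B measured by AlphaLISA bead assay after 16 h compound exposure of THP-1 cells; compounds (final up to 57.5 uM) added 1 h before LPS (250 ng/mL) and ATP (1.25 mM) stimulation; lower signal means less secretion.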
HT1080 IDH1KD tx: toxicity to HT-1080 IDH1 knockdown cells (counter line) | HT-1080 IDH1 knockdown viability, ATP luminescence, 48 h | Potency, µM (titrated, usually from 46.1 µM), inactives show at the top dose activity, negative = toxicity, actives largely listed as cytotoxic | actives 2% (n = 360,000);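 also: potency is read from the fitted curve at half-maximal effect; 0% = DMSO wells and -100% = cell-free medium wells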
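After a 2 h attachment period, IDH1KD HT-1080 cells took pin-transferred compound for 48 h at 37 °C; ATP-based luminescence after 10 min room-temperature reagent incubation reported viability.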
DT40 TDP1 no CPT: qHTS for Inhibitors of human tyrosyl-DNA phosphodiesterase 1 (TDP1): qHTS in cells in absence of CPT | DT40 Tdp1-/- hTDP1 cells, no CPT, ATP luminescence, 48 h | Potency, µM (top dose mostly 46.2 µM), for the others: at the highest dose activity change, negative = growth inhibition, usual class: inhibitors | actives 15% (n = 420,000) | AID 686978, 2013; also: potency is read from the fitted curve at half-maximal effect; nearly all actives have a fitted effect of over 55% in size
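Growth kinetics read by CellTiter-Glo luminescence after ≥48 hr at 37 °C. Cells: DT40 Tdp1-/- stably carrying human TDP1, 400 per well, compound exposure in the absence of CPT (DMSO vehicle).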
HT1080-NT tox: kills 2HG-producing HT-1080-NT fibrosarcoma cells; actives 1.6% (n = 360,000); Potency, µM (highest dose often 46.1 µM), inactives show top-dose activity, negative = less viability, actives largely listed as cytotoxic; HT-1080-NT fibrosarcoma viability, CellTiter-Glo ATP luminescence, 48 h; AID 686970;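 also: NT is the 2HG producing partner of a matched IDH1 knockdown line; potency is read from the fitted curve at half-maximal effect; 0% = DMSO-treated cells and -100% = media-only wells without cells; nearly all actives have a fitted effect of over 55% in size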
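Luminescent CellTiter-Glo readout after 48 hours of compound exposure at 37 degrees C defined viability of HT-1080-NT cells. Activity was normalized to DMSO wells and cell-free media wells; concentration-response curves were fitted and assigned curve classes.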
TDP1 cell CPT: growth inhibition of DT40 Tdp1-/-;hTDP1 cells with camptothecin (screen for TDP1 inhibitors); chicken DT40 Tdp1-/-;hTDP1 cells + 20 nM CPT, ATP luminescence, 48 h; AID 686979; actives 12% (n = 420,000); Potency, µM (doses to about 46.2 µM), for inactives: top-dose activity change, negative = growth inhibition, actives largely listed as inhibitors; also: potency is read from the fitted curve at half-maximal effect; nearly all actives have a fitted effect of over 55% in size
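Cell growth measured by CellTiter-Glo luminescence after a minimum 48 h, 37 C compound exposure with 20 nM CPT in Tdp1-knockout DT40 cells stably expressing hTDP1, seeded 400/well; qHTS titration format.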
ELG1 repair inh: blocks ELG1-dependent DNA repair in HEK293T cells; actives 2.3% (n = 330,000); HEK293T ELG1-luciferase reporter, luminescence, 16 h; DNA damage induced by 5-fluorouridine; Potency, µM (titrated, usually from 46.1 µM), without a hit: at the highest dose activity change, negative = inhibition, actives largely listed as inhibitors; AID 504467; also: potency is read from the fitted curve at half-maximal effect; nearly all actives have a fitted effect of over 55% in size
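Reporter activity after DNA damage by 5-fluorouridine is monitored. Compound-treated cells incubate 16 hr at 37 °C, then ONE-Glo is added for 30 min before luminescence reading.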
* = called active by the depositor; ? = inconclusive; . = not tested or not shown. Unless noted, calls follow the shape of the dose curve; as a rule, active = well fitted curve in the direction sought with a large enough effect; inconclusive = small, poorly fitted or top-dose-only effect, or another doubt; inactive = no such curve, though single readings can be large; an effect the other way counts as inactive or inconclusive. Unless noted, % is scaled to controls: 0 for no effect and ±100 for the full control effect.

SMILES	IL1B secr inh	HT1080 IDH1KD tx	DT40 TDP1 no CPT	HT1080-NT tox	TDP1 cell CPT	ELG1 repair inh
CC(C)CC(=O)N1CC=CC[C@@H](c2ccc(Cl)cc2)N(Cc2ccc(Cl)cc2)C(=O)[C@@H]1Cc1ccccc1	18	-20%	13µM*	-13%	15µM*	.
Cc1cc(C)n(CCC(=O)N/N=C/c2ccc(Br)c([N+](=O)[O-])c2)n1	-93*	-26%	-28%	?	-5%	?
C#CCN1C(=O)C(O)(CC(=O)c2ccc(OC)c(OC)c2)c2cc(Br)ccc21 (stereo unspecified)	.	.	6.5µM*	.	4.6µM*	.
Cc1c(NC(=O)CSc2ccc3ccccc3n2)c(=O)n(-c2ccccc2)n1C	-30	1%	13%	17%	14%	14%
COc1ccc(-c2cc3ccc(O)c(CN4CCCC(C)C4)c3oc2=O)cc1 (stereo unspecified)	.	.	16µM*	.	?	.
CCC1(c2ccc(F)cc2)NC(=O)N(CC(=O)NC2CCCC(C)C2C)C1=O (stereo unspecified)	-25	-15%	?	-1%	?	8%
O=C1NC(NS(=O)(=O)c2ccccc2)(C(F)(F)F)C(=O)N1Cc1ccccc1 (stereo unspecified)	-3	4%	27%	1%	-5%	6%
CCC(=O)NS(=O)(=O)c1ccc(-c2c(-c3ccccc3)noc2C)cc1	.	.	-20%	.	-1%	.
CSc1ncnc2c1ncn2CCCN1CCN(C(=O)C2CC2)CC1	12	9%	?	6%	6%	.
CC(=O)c1cccc(NS(=O)(=O)c2ccc3[nH]c4c(c3c2)CCCCCC4)c1	.	.	21µM*	.	?	.
Cc1cccc(C2C=C(c3ccc(C)c(C)c3)Nc3nnnn32)c1 (stereo unspecified)	.	.	2.6µM*	.	2.6µM*	.
CC(=O)c1ccc(N2CCN(C(=O)c3nn(Cc4ccccc4)c(=O)c4ccccc34)CC2)cc1	18	-9%	18µM*	-26%	?	9.2µM*
COc1cc2c(cc1NC(=S)NC(=O)/C=C/c1ccco1)oc1ccccc12	15	?	?	?	16µM*	-8%
COc1ccc(NC(=O)CN2C(=O)NC(C)(c3ccc(C)cc3)C2=O)c([N+](=O)[O-])c1 (stereo unspecified)	-6	-4%	?	-4%	?	-14%
CN(C)C(=O)CCc1ccc2c3c([nH]c2c1)[C@]1(C)[C@@H](C(=O)N2CCCCC2)C[C@H](CC(=O)NC(C)(C)C)C(=O)N1CC3	1	11%	?	16%	?	15%
Cc1ccc(C)c(C(=O)COC(=O)Cn2c(C)csc2=O)c1	8	14%	10%	23%	1%	2%
COc1ccc(S(=O)(=O)N2CCCCC2c2cc(C(=O)NCc3ccccc3)no2)cc1 (stereo unspecified)	?	-1%	?	-11%	26µM*	.
CN(C)c1cc(NC(=O)CNC(C)(C)CC(C)(C)C)c2ccccc2n1	-13	?	16µM*	?	?	-19%
Cc1ccc(NC(=O)CCCN2C(=O)C(c3ccccc3)Oc3cccnc32)c(C)c1 (stereo unspecified)	-6	8%	-26%	19%	?	.
CC(=O)c1ccc(NC(=O)CNc2cc(S(=O)(=O)N3CCOCC3)ccc2N2CCCC2)cc1	-17	5%	26µM*	-10%	16µM*	-29%
CCOc1ccc(C(=O)CCc2nc3ccccc3s2)cc1	-4	?	-18%	?	-10%	?
CCOc1cccc(-c2c(C(=O)N/N=C(\C)c3ccccn3)nnn2-c2nonc2N)c1	48	?	1.6µM*	?	2.3µM*	?
CC(=O)N1CC(C)Sc2ccc(S(=O)(=O)NC3CCCCC3C)cc21 (stereo unspecified)	16	-21%	-14%	-14%	?	-12%
O=C(O)c1cc([N+](=O)[O-])ccc1NCc1ccccc1	-70*	-1%	-21%	-5%	6%	2%
CC(C)CN1CC2(CCN(C(=O)c3ccco3)CC2)C1	.	.	-7%	.	2%	.
SMILES	IL1B secr inh	HT1080 IDH1KD tx	DT40 TDP1 no CPT	HT1080-NT tox	TDP1 cell CPT	ELG1 repair inh
O=S(=O)(c1ccc(N2CCCC2)cc1)C(F)(F)F	-18	-22%	12µM*	?	?	20%
NC(=O)C(C1=CCCCC1)c1ccccc1 (stereo unspecified)	-8	2%	-3%	4%	3%	.
O=C(COC(=O)c1ccc(F)cc1F)NC(=O)Nc1ccc2c(c1)OCCO2	-15	8%	14%	9%	6%	?
COCCN(CCOC)S(=O)(=O)c1ccc(C(=O)Nc2sc3c(c2C(=O)OC)CCN(C)C3)cc1	.	.	?	.	-13%	.
N#Cc1ccc(N)cc1OCCCN1CCCCC1	7	8%	-17%	15%	6%	.
CC1CCN(Cc2c(O)ccc3c(=O)c(-c4cccc(Cl)c4)c(C(F)(F)F)oc23)CC1	.	.	20%	.	1%	.
Cc1cc(C)cc(C(=O)N2CC(=O)Nc3ccccc32)c1	21	0.52µM*	0.58µM*	1.2µM*	0.92µM*	28%
CCC1(c2ccc(Cl)cc2)NC(=O)N(CC(=O)NCc2ccc(F)cc2)C1=O (stereo unspecified)	-53*	-10%	16µM*	-24%	?	-10%
CC(C)Oc1ccc(CNC(=O)CCCN2C(=O)C(c3ccccc3)Oc3cccnc32)cc1 (stereo unspecified)	0	7%	12%	5%	-23%	-1%
COc1ccc(OCCNS(=O)(=O)c2ccc3oc4ccccc4c3c2)cc1	13	-2%	-28%	0%	?	-8%
CC(C)c1ccc(CN2CCC(C(=O)NCc3cccnc3)CC2)cc1	8	-4%	-18%	-5%	-18%	14%
CCN(CC)CCn1c2c(c(SCC(=O)Nc3cccc4ccccc34)nc1=O)CCCC2	-66*	-1%	?	2%	?	-12%
CC(=O)NNC(=S)NC(=O)c1ccc(C)cc1	7	-1%	-8%	3%	1%	8%
COc1ccccc1NCc1nnc2n1CCCCC2	.	.	2%	.	-1%	.
CSc1nc(SCCO)c2sc3nc(-c4ccco4)c4c(c3c2n1)CC(C)(C)OC4	0	?	?	?	?	9%
c1ccc(COc2cccc(-c3cc4nc(NCCOc5ccccc5)ccn4n3)c2)cc1	-30	?	?	?	?	.
